# Assay outcomes: PubChem, several laboratories
# MEKK3 PB1 HTS = MEKK3-MEK5 PB1 interaction, increase or decrease; Q99759; bead-based flow cytometry, Alexa488-MEK5 binding to MEKK3; actives lie on both sides; 0 = blocked by unlabeled MEK5, 100 = vehicle; binding response (% of control), % at 10 µM; hit rate 1.4% among 290,000;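 active = binding response more than 3 SD above or below the average of its plate-row segment, actives on both sides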;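 note: Alexa488 bead fluorescence after subtracting the streptavidin-only scavenger bead signal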
# SKN-1 block = blocks SKN-1 activity in C. elegans; C. elegans VP596 Pgst-4::GFP/RFP ratio, acrylamide-induced, 24 h; inhibition, % at 21.8 µM; hit rate 0.49% among 360,000;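 active = interference check ratio from 0.5 to 1.5 plus GFP to RFP signal ratio inhibition reaching or exceeding a fixed threshold, cut at about 30% in these data, passing the limit was not always enough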
# MEKK2 WT-MEK5 = raises or lowers MEK5 binding to wildtype human MEKK2 PB1 domain; binding response (% of control), % at 10 µM; Q9Y2U5; AID 1531; hit rate 1.1% among 290,000; bead flow cytometry, Alexa488-MEK5 binding to MEKK2 WT; actives lie on both sides; in the data active = binding response below about 67% or above about 130%
# NRP1-CendR mod = modulators of CendR peptide binding to human neuropilin-1. O14786. inhibition, % at 25 µM. FAM-RPARPAR peptide binding to NRP-1, fluorescence polarization. hit rate 0.85% among 360,000. AID 602438;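 active = inhibition or corrected inhibition above about 18%, plus a signal ratio from 0.5 to 1.5, limit read from the data, passing the limit was not always enough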
# Target sequence (O14786 whole entry, looked up): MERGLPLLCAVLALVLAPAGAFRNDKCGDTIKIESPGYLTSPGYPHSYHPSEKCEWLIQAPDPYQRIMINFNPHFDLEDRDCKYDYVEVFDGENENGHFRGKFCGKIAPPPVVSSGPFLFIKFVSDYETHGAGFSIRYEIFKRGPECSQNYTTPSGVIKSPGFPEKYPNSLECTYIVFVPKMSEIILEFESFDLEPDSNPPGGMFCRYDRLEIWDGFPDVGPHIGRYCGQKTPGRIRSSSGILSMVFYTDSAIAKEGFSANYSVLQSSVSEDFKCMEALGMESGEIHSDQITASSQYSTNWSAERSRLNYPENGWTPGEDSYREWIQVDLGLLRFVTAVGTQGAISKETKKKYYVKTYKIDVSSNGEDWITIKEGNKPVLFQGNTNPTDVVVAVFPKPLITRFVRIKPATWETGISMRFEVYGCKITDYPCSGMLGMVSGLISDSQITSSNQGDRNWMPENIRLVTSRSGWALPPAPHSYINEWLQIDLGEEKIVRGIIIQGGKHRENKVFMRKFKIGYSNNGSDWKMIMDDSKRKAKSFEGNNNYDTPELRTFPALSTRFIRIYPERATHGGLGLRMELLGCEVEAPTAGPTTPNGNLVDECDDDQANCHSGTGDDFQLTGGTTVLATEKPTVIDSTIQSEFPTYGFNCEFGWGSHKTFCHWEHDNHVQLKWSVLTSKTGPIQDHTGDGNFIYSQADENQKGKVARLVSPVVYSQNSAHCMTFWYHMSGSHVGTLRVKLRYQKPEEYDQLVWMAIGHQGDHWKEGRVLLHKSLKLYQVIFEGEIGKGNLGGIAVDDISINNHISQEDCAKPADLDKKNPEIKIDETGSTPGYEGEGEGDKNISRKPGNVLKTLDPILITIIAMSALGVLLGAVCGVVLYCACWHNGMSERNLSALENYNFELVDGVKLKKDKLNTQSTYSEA
# MEKK2 mut-MEK5 = signal of MEK5 binding to mutant human MEKK2 PB1 domain; bead flow cytometry, Alexa488-MEK5 binding to MEKK2 mutant; percent response, % at 10 µM; hit rate 0.35% among 290,000; AID 1530; in the data active = percent response above about 24%, passing the limit was not always enough
# Starred values were filed as active, the others as inactive; . = not tested or not shown; [ ] = dose if it differs, or a comment. Shown are actives, neighbours in structure and some others; about 3.2% of the full set was active somewhere.
SMILES,MEKK3 PB1 HTS,SKN-1 block,MEKK2 WT-MEK5,NRP1-CendR mod,MEKK2 mut-MEK5
CC1(C(=O)NCc2cccc3ccccc23)CCN1Cc1ccccc1OC(F)F (stereo not drawn),.,2.5,.,3.5,.
COc1ccc(S(=O)(=O)N2CC(C(=O)O)Oc3ccccc32)cc1 (stereo not drawn),104.0,30.9*,105.0,7.7,5.0
CCOC(=O)CCC1(C(=O)OC)C(=O)CCCCCC=C1C(=O)OC (stereo not drawn),.,-7.7,.,-4.0,.
CCOC(=O)C1CN(S(=O)(=O)c2ccc(C)cc2)c2ccccc2O1 (stereo not drawn),99.0,-8.5,102.0,-5.2,-3.0
NC(=O)C[n+]1cccc2ccccc21,102.0,-9.4,107.0,31.5*,7.0
CCN(CC)c1ccc(N=Nc2ncn[nH]2)cc1,94.0,45.6*,95.0,-64.4,-2.0
Fc1ccc(Cn2nnc(-c3ccc(CN4CCOCC4)cc3)n2)cc1,87.0,36.4*,102.0,-3.8,-3.0
CCN(CC(=O)Nc1ccccc1C(F)(F)F)C(=O)c1ccc(NC(=O)c2cccs2)cc1,.,47.5*,.,3.1,.
COCCN(C(=S)Nc1ccccc1C)C(C)c1cccs1 (stereo not drawn),79.0,-3.0,101.0,26.4*,0.0
O=C(O)/C=C/C(=O)Nc1ccc(-c2ccccc2)cc1,92.0,5.1,95.0,-8.2,-31.0
O=C(NCCn1cccn1)C1CCC(=O)N(CCc2cccc(F)c2)C1 (stereo not drawn),98.0,-2.8,96.0,47.4*,-4.0
CN(CC(=O)NC(=O)NC1CCCCC1)CC(=O)Nc1ccc(OC(F)(F)F)cc1,.,4.7,.,7.7,.
CCCC[C@@H]1CNC(=O)C(=O)N1CCCCC1CCCCC1,.,-8.8,.,-12.0,.
CC1=[N+](C)c2c(ccc3cccnc23)C1(C)C,91.0,84.1,-9.0*,-1.6,-15.0
COCCn1c(SCc2cccc(F)c2)nc2cc(C(=O)OC)ccc2c1=O,107.0,30.9,104.0,7.0,-5.0
Cc1cccc(Nc2nc(-c3cccs3)cs2)n1,99.0,36.3*,110.0,21.9,10.0
NS(=O)(=O)c1ccc(CCNc2ccn3nc(-c4ccc(OCCN5CCOCC5)cc4)cc3n2)cc1,.,-11.7,.,-0.4,.
Cc1ccc2nccc(C(=O)N3CCCC(Nc4ccc(F)cc4)C3)c2c1 (stereo not drawn),96.0,5.7,94.0,21.8*,-6.0
O=C(NC1CCCCC1)C(c1ccc(C(F)(F)F)cc1)n1c(=O)c(-c2ccccc2)nc2ccccc21 (stereo not drawn),.,2.7,.,6.0,.
Cc1ccccc1-n1c(SCC(=O)NC2CC2)nc2ccccc2c1=O,.,-6.8,.,-3.9,.
C[C@@H]1COC(=O)[C@@H](NC(=O)OCC2c3ccccc3-c3ccccc32)C/C=C\C[C@@H](CC(=O)N(CCO)Cc2ccccc2)C(=O)N1,.,6.8,.,-1.2,.
O=C(CSc1ncn[nH]1)Nc1ccc(Cl)c(Cl)c1,95.0,44.4*,87.0,3.3,-2.0
CC1(C(=O)NCCN2CCOCC2)C=CC2(CCCCC2)N1C(=O)c1ccccc1 (stereo not drawn),98.0,26.5,93.0,19.7*,3.0
OC1COC(c2ccccc2)OC1C(O)C1OC(c2ccccc2)OCC1O (stereo not drawn),.,0.2,.,3.3,.
O=C(Nc1nccs1)c1cn(-c2ccccc2)nc1-c1ccccc1,97.0,8.1,106.0,2.8,0.0
SMILES,MEKK3 PB1 HTS,SKN-1 block,MEKK2 WT-MEK5,NRP1-CendR mod,MEKK2 mut-MEK5
CCc1nc2c(OCc3ccc(C(F)(F)F)cc3)cccn2c1N(C=O)Cc1ccc(OC)cc1,.,11.3,.,-10.9,.
CCOC(=O)C1=C(COC(=O)c2ccc(Cl)cc2[N+](=O)[O-])NC(=O)NC1C (stereo not drawn),.,34.3*,.,4.2,.
Cc1cn([C@H]2C[C@H](O)[C@@H](CCC(=O)NCc3ccccc3)O2)c(=O)[nH]c1=O,.,6.7,.,2.8,.
CC1(C(=O)Nc2cccc(C#N)c2)CCN1C(=O)c1ccccc1CCc1ccccc1 (stereo not drawn),.,29.3,.,-4.3,.
CCOC(=O)C(Cc1cc(C(C)=O)ccc1OCC)C(=O)OCC,102.0,37.9*,105.0,3.7,3.0
O=C(O)CCCN1C(=O)/C(=C\c2ccc(-c3nc4ccccc4s3)o2)SC1=S,68.0,29.0,41.0*[inhibitor],-175.9,-20.0
COCCCn1c(=O)c2sccc2n(Cc2ccc(C)cc2)c1=O,103.0,19.8,104.0,-12.0,2.0
CN(C)CCCN(C(=O)c1ccc(S(=O)(=O)N2CCc3ccccc3C2)cc1)c1nc2c(F)cccc2s1,109.0,-6.2,208.0*,7.8,45.0*
COC(=O)c1ccc(C)c(NC(=O)Cc2coc3cc(OC)ccc23)c1,94.0,-7.3,91.0,31.7*,0.0
COc1ccc(/C=C(\NC(=O)c2ccc(OC)cc2)C(=O)Nc2ccccc2C(=O)O)cc1,92.0,3.6,92.0,0.5,-3.0
C[C@H](CO)N1C[C@H](C)[C@@H](CN(C)C(=O)Nc2ccc(C(F)(F)F)cc2)Oc2c(NS(=O)(=O)c3ccccc3)cccc2C1=O,.,9.6,.,36.2*,.
CCOc1ccc2nc3cc(N=Nc4ccc(N)nc4N)ccc3c(N)c2c1,.,14.3,.,50.1*,.
Fc1ccc(-c2csc(Nc3ccccn3)n2)cc1,109.0,74.6*,107.0,5.1,4.0
Cc1ccc(C)c(N2C(=O)c3ccc(C(=O)Nc4ccccn4)cc3C2=O)c1,.,-4.4,.,22.2*,.
C[C@@H]1CN([C@@H](C)CO)C(=O)CCCn2nncc2CO[C@H]1CN(C)C(=O)C1CC1,.,-6.0,.,-7.8,.
Cc1noc(C)c1C(=O)N1CCC1(C)C(=O)NS(=O)(=O)c1ccc(F)cc1F (stereo not drawn),.,1.1,.,1.4,.
CCc1ccc(-c2cc3c(=O)n(CC(=O)NCCCN4CCC(Cc5ccccc5)CC4)nc(C)n3n2)cc1,110.0,-6.5,203.0*,-8.6,29.0*
CCCN(CC(=O)Nc1ccccc1C)C(=O)c1ccc(C2SCCS2)cc1,.,1.3,.,25.7*,.
COc1ccc(NS(=O)CCCc2ccccc2)cc1 (stereo not drawn),.,0.9,.,-10.9,.
O=C(O)/C=C/C(=O)Nc1ccc(OC(F)(F)F)cc1,105.0,1.2,-3.0*,-0.1,2.0
O=C(N/N=C/c1cccnc1)c1cc(-c2ccccc2)nc2ccccc12,107.0,17.0,103.0,-5.5,5.0
Cc1cc(C(=O)CSc2nnc(NCc3ccccc3)s2)c(C)n1C,97.0,0.9,96.0,9.5,0.0
Cc1ccc(CNC(=O)COC(=O)Cn2nc(C)c([N+](=O)[O-])c2C)cc1,101.0,1.5,104.0,0.9,3.0
Cc1ccc2c(c1)C1(OCCCO1)C(=O)N2,105.0,18.9,107.0,-2.8,8.0
O=C(Nc1ccc(NC(=O)C2CC2)nc1)c1cnccn1,106.0,-3.7,105.0,19.0*,-4.0
COc1ccccc1C=NNc1ccc([N+](=O)[O-])cn1,.,1.0,.,24.1*,.
CSc1nnc(-c2cc(Br)ccc2N=Cc2c(C)[nH]n(-c3ccccc3)c2=O)c(=O)[nH]1,102.0,8.0,90.0,18.3*,-10.0
COc1cc(CN2C[C@@H](CO)O[C@@H](n3cnc4c(NC5CCCC5)ncnc43)C2)cc(OC)c1OC,.,11.6,.,-0.7,.
COCc1c(C(=O)OCC(=O)NCCc2ccc(S(N)(=O)=O)cc2)oc2ccccc12,.,-2.4,.,20.8*,.
